Assay outcomes from PubChem BioAssay.
TDP1 cell CPT = DT40-hTDP1 cell growth loss with CPT | AID 686979 | Potency, µM (highest dose often 46.2 µM), for inactives: top-dose activity change, negative = growth inhibition, actives largely listed as inhibitors | hit rate 12% among 420,000 | chicken DT40 Tdp1-/-;hTDP1 cells + 20 nM CPT, ATP luminescence, 48 h; also: potency is read from the fitted curve at half-maximal effect; nearly all actives have a fitted effect of over 55% in size
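Chicken DT40 Tdp1-/- cells stably complemented with human TDP1 were seeded at 400 cells/well in medium containing 20 nM camptothecin, exposed to pin-transferred compounds, and grown at 37 °C for at least 48 hr. Viability was read as ATP luminescence.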
DT40 TDP1 no CPT = qHTS for Inhibitors of human tyrosyl-DNA phosphodiesterase 1 (TDP1): qHTS in cells in absence of CPT; DT40 Tdp1-/- hTDP1 cells, no CPT, ATP luminescence, 48 h; Potency, µM (highest dose often 46.2 µM), for inactives: top-dose activity change, negative = growth inhibition, usual class: inhibitors; hit rate 15% among 420,000; AID 686978, 2013; also: potency is read from the fitted curve at half-maximal effect; nearly all actives have a fitted effect of over 55% in size
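A cellular qHTS used chicken DT40 cells lacking endogenous Tdp1 but carrying stably transfected human TDP1. Compounds were applied without camptothecin, and cell growth kinetics were judged by ATP-dependent luminescence after ≥48 hr.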
HT1080 IDH1KD tx = kills HT-1080 cells with IDH1 knockdown; HT-1080 IDH1 knockdown viability, ATP luminescence, 48 h; hit rate 2% among 360,000; AID 686971; Potency, µM (top dose mostly 46.1 µM), inactives show at the highest dose activity, negative = toxicity, usual class: cytotoxic;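 also: potency is read from the fitted curve at half-maximal effect; 0% = DMSO wells and -100% = cell-free medium wells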
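HT-1080-IDH1KD cells (IDH1 knocked down), 750/well in RPMI with 5% FBS, treated with compound 48 h at 37 degrees C. Viability by CellTiter-Glo luminescence, normalised to DMSO and no-cell wells; concentration-response curves classed.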
12-LOX inh = ALOX12 (human) lipoxygenase inhibition. P18054. purified 12hLO, xylenol orange hydroperoxide absorbance. Potency, µM (doses to about 108 µM), for inactives: top-dose activity change, negative = inhibition, actives largely listed as inhibitors. hit rate 1.1% among 580,000; also: potency is read from the fitted curve at half-maximal effect
Target sequence (P18054 whole entry, looked up): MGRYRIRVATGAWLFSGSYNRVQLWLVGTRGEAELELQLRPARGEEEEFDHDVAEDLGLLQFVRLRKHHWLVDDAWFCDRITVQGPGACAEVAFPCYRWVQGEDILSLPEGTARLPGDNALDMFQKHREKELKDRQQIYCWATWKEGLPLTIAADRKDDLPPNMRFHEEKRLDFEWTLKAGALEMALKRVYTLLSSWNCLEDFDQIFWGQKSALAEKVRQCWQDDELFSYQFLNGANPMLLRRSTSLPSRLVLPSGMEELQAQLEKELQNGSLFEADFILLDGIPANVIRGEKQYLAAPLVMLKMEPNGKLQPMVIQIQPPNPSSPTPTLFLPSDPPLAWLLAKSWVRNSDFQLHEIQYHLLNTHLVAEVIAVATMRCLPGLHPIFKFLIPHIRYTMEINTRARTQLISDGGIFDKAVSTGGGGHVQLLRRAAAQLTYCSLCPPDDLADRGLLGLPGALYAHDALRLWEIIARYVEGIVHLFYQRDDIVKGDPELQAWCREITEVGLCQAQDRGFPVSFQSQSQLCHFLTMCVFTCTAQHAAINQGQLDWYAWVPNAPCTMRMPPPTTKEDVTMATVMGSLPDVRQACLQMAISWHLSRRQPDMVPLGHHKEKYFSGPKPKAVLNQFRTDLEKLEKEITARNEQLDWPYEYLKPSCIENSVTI
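Purified human 12hLO at 150 nM in 25 mM Hepes, 0.01% Triton X-100, pH 7.0, preincubated 15 min at room temperature with compound. Reaction started with 40 uM arachidonic acid, 30 min at room temperature. Hydroperoxide measured by Fe-xylenol orange, 573/405 nm absorbance ratio.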
IL1B secr inh = blocks inflammasome-driven IL-1 beta release. THP-1 LPS/ATP IL-1B secretion, AlphaLISA, 16 h; active compounds read low. activity change, % at 57.5 µM. hit rate 4.7% among 360,000. AID 743279; in the data active = activity change below about -50%; inconclusive = mostly about -30% to -49%
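Secreted IL-1B measured by AlphaLISA bead assay after 16 h compound exposure of THP-1 cells; compounds (final up to 57.5 uM) added 1 h before LPS (250 ng/mL) and ATP (1.25 mM) stimulation; lower signal means less secretion.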
HT1080NT lethal = kills 2HG-producing HT-1080-NT fibrosarcoma cells | hit rate 1.6% among 360,000 | Potency, µM (doses to about 46.1 µM), inactives show top-dose activity, negative = less viability, usual class: cytotoxic | HT-1080-NT fibrosarcoma viability, CellTiter-Glo ATP luminescence, 48 h;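 also: NT is the 2HG producing partner of a matched IDH1 knockdown line; potency is read from the fitted curve at half-maximal effect; 0% = DMSO-treated cells and -100% = media-only wells without cells; nearly all actives have a fitted effect of over 55% in size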
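HT-1080-NT fibrosarcoma cells (2HG-overproducing), 750 cells/well in RPMI with 5% FBS, dosed after 2 h and incubated 48 h at 37C. CellTiter-Glo luminescence normalized to DMSO and no-cell wells; concentration-response curves fitted and classed.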
* = called active by the depositor; ? = inconclusive; . = not tested or not shown; [ ] = another dose, or the depositor's remark. This is one part of a sample in which hits are shown more often than they occur. Unless noted, calls follow the shape of the dose curve; as a rule, active = well fitted curve in the direction sought with a large enough effect; inconclusive = small, poorly fitted or top-dose-only effect, or another doubt; inactive = no such curve, though single readings can be large; an effect the other way counts as inactive or inconclusive. Unless noted, % is scaled to controls: 0 for no effect and ±100 for the full control effect.

SMILES | TDP1 cell CPT | DT40 TDP1 no CPT | HT1080 IDH1KD tx | 12-LOX inh | IL1B secr inh | HT1080NT lethal
Cc1ccc(C2Cn3cnc(C(=O)N4CCC(C(=O)NCc5ccccc5Cl)CC4)c3CO2)cc1 (centres undefined) | . | . | . | 48% | . | .
CSC(SC)=C(C(C)=O)C(=O)c1ccc(C)cc1 | -2% | ? | -1% | -16% | -50* | -1%
N#Cc1ccc(OCC(O)CN2CCC(C(O)(c3ccccc3)c3ccccc3)CC2)cc1 (centres undefined) | 21µM* | ? | ? | 16% | -95* | -8%
COc1cc(S(=O)(=O)Nc2ccc(S(C)(=O)=O)cc2)ccc1NC(C)=O | . | . | . | 51% | . | .
O=C(N[C@@H]1CN(Cc2ccncc2F)C[C@H]1CO)C1CC1 | . | . | . | 2% | . | .
O=C(NC1CC1)[C@@H]1CN(Cc2cc(F)c(F)cc2F)C[C@H]1CO | . | . | . | 30% | . | .
Cc1c(C(=O)NCc2ccco2)sc2nc(-c3ccccc3)cn12 | ? | ? | ? | -4% | -15 | ?
O=C(CSc1ncn[nH]1)N1N=C2/C(=C/c3ccco3)CCCC2C1c1ccco1 (centres undefined) | ? | ? | ? | -22% | -60* | ?
Cc1ccc(/C=C2\SC(=S)N(CCC(=O)N3CCCCC3)C2=O)cc1 | ? | 21µM* | 2% | -1% | -9 | 4%
COc1ccc(C(=O)N(Cc2ccco2)Cc2ccc(C)o2)cc1 | 21µM* | 21µM* | . | ? | . | .
Cc1cccc(-c2c3c(=O)n(C)c(=O)n(C)c3cn2C(C)C)c1 | 16µM* | 21µM* | -24% | ? | -2 | -19%
O=C(NNC(=O)c1ccccc1Cl)c1ccccc1Cl | -2% | -1% | 5% | 121% | 1 | 4%
Cc1c(CC(=O)Nc2ccc(CCO)cc2)c(=O)oc2cc(O)ccc12 | . | . | . | 0% | . | .
C/C(CS(=O)(=O)c1ccc(Cl)c(Cl)c1)=N/NC(N)=S | 18µM* | 5.8µM* | -11% | ? | 32 | -9%
CCn1nc(C)cc1C(=O)N1CCCC(C(=O)c2ccc3ccccc3c2)C1 (centres undefined) | 12µM* | 7.3µM* | -7% | -2% | -17 | -6%
O=C1N=C(N2CCCCC2)S/C1=C\c1ccccc1F | 7% | ? | -3% | 3% | -64* | 2%
CCO[C@H]1OC(C(=O)Nc2ccccc2)=C[C@@H](c2ccc(C(F)(F)F)cc2)[C@@H]1CCCO | 15µM* | 15µM* | ? | -5% | -55* | ?
Cc1cnc(C2CC2)n1CCNC(=O)c1cncn1C | . | . | . | 87% | . | .
COc1ccc(CCNS(=O)(=O)c2ccc(N3CCCCS3(=O)=O)cc2)cc1OC | ? | 21µM* | . | -12% | . | .
CN1CCC(N(C)C(=S)NC(=O)C23CC4CC(CC(C4)C2)C3)CC1 | 2% | -4% | -2% | -26% | -7 | -4%
CCOC(=O)c1c(-c2ccc(OC)c(OC)c2)csc1NC(C)=O | . | . | . | -14% | . | .
COC(=O)C1=C(C)NC(C)=C([N+](=O)[O-])[C@H]1c1ccccc1C(F)(F)F | ? | 11µM* | . | 0% | . | .
CCCCCCCCN1C(=O)[C@H](CC(=O)NCc2cccc(C(F)(F)F)c2)C[C@@]2(C(=O)OCC)CCC=C12 | ? | 13µM* | ? | ? | -23 | ?
COc1ccc(N(C(=O)c2ccco2)S(=O)(=O)c2ccc3c(c2)oc(=O)n3C)cc1 | . | . | . | -22% | . | .
O=C(C=P(c1ccccc1)(c1ccccc1)c1ccccc1)c1ccccc1-c1ccccc1C(=O)C=P(c1ccccc1)(c1ccccc1)c1ccccc1 | 0.73µM* | 0.58µM* | 7.3µM* | ? | ? | 13µM*
CCCCc1c(-c2ccccc2OC)ncn1CCc1cccc(F)c1 | 16µM* | 21µM* | 18µM* | -31% | -16 | 21µM*
